Results filed as inconclusive are left out. Calls of active or inactive are those of the source. Unless noted, calls follow the shape of the dose curve; as a rule, active = well fitted curve in the direction sought with a large enough effect in the repeat runs; inconclusive = weak or mixed curves; inactive = no such curve, though single readings can be large; an effect the other way counts as inactive or inconclusive.
What was measured:
[1] = qHTS assay to identify aromatase inhibitors - cell viability counter screen (AID 743084);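 also: cells stimulated with testosterone during compound exposure; nearly all actives have a fitted effect of over 55% in size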
[2] = biological target: Aryl hydrocarbon receptor (Homo sapiens) (UniProt P35869); test: qHTS assay to identify small molecule that activate the aryl hydrocarbon receptor (AhR) signaling pathway (AID 743085); also: nearly all actives have a fitted effect of over 15% in size; also: potency is read from the fitted curve at half-maximal effect;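 as to activation: HG2L7.5c1 human HepG2 liver cells with stably integrated DRE-driven firefly reporter; series mostly up to about 70 µM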
Chain of Aryl hydrocarbon receptor (Homo sapiens) (P35869 whole entry, looked up): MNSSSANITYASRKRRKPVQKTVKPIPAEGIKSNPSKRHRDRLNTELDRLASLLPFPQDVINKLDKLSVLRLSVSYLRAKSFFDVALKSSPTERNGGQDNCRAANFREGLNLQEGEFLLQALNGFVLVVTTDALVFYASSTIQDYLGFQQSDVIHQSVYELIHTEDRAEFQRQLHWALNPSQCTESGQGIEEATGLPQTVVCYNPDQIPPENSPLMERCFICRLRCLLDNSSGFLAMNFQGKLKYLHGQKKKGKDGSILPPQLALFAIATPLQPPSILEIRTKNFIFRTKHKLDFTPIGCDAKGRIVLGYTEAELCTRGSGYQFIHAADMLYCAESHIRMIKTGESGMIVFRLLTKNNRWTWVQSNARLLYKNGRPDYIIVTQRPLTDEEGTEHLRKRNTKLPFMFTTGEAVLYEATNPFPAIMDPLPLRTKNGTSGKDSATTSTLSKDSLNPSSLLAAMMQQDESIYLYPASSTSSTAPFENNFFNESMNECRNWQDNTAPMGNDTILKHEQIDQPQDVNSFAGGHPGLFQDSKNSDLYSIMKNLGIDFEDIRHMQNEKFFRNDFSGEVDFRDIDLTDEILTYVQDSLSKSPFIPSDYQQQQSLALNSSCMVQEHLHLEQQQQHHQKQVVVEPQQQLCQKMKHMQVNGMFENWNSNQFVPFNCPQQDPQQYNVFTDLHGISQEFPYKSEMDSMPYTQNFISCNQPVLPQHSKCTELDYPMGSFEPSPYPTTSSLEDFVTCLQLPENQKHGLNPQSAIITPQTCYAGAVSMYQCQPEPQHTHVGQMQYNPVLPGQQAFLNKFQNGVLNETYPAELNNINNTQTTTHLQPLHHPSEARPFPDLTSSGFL
Method in brief: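 Reporter assay in engineered HepG2 line HG2L7.5c1, whose plasmid carries twenty dioxin responsive elements upstream of firefly luciferase. Treatment lasted 24 h at 37C; ONE-Glo luminescence gauged induction.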

[3] = qHTS assay to identify small molecule that activate the aryl hydrocarbon receptor (AhR) signaling pathway - cell viability counter screen (AID 743086);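 also: HepG2 liver cells carrying the AhR DRE luciferase reporter; series mostly up to about 70 µM; nearly all actives have a fitted effect of over 45% in size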
Method in brief: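 HepG2-AhR-luc (HG2L7.5c1) cells, 4000/well, were preincubated 5 h at 37C, exposed to compound in qHTS format for 24 hr at 37C, then given CellTiter-Fluor for 30 min; viability was read as fluorescence in the reporter wells.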

[4] = biological target: Peroxisome proliferator-activated receptor gamma (Homo sapiens) (UniProt P37231); test: qHTS assay to identify small molecule agonists of the peroxisome proliferator-activated receptor gamma (PPARg) signaling pathway (AID 743094; active = well fitted activation curve with a large enough effect in the signal ratio in the repeat runs, not every such curve was filed as active; the % refers to the signal ratio)
Chain of Peroxisome proliferator-activated receptor gamma (Homo sapiens) (P37231 whole entry, looked up): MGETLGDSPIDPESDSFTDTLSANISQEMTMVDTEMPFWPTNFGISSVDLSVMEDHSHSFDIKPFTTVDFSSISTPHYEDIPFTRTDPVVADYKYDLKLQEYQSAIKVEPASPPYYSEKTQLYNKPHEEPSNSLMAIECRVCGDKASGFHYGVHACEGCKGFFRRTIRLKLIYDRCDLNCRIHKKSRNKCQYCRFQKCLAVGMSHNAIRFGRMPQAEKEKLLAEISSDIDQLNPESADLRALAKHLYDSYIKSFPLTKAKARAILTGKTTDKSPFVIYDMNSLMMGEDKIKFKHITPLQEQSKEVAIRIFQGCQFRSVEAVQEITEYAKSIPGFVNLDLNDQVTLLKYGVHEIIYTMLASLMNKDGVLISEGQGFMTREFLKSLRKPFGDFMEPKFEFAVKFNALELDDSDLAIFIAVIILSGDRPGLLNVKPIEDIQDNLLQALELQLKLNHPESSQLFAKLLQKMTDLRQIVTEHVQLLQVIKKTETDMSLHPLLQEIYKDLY
Method in brief: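 HEK293H PPARg-bla cells, 5 h settle at 37C/5% CO2; compound (DMSO) 17 h, 37C; B/G FRET substrate 1 h RT; fluorescence intensity read-out. qHTS format.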

[5] = biological target: Peroxisome proliferator-activated receptor gamma (Homo sapiens) (UniProt P37231); test: qHTS assay to identify small molecule antagonists of the peroxisome proliferator-activated receptor gamma (PPARg) signaling pathway (AID 743191; calls by dose curve; also: series mostly up to about 63 µM; nearly all actives have a fitted effect of over 30% in size)
Method in brief: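 GeneBLAzer PPARg UAS-bla HEK293H cells carrying a UAS-driven beta-lactamase reporter were plated at 3000 cells/well, preincubated 5 h at 37C, then given compound for 17 h at 37C; LiveBLAzer B/G FRET substrate was read after 1 h at room temperature.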

[6] = qHTS assay to identify small molecule antagonists of the peroxisome proliferator-activated receptor gamma (PPARg) signaling pathway - cell viability counter screen (AID 743194); also: nearly all actives have a fitted effect of over 55% in size
Method in brief: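 PPARg-UAS-bla HEK293H cells were plated, rested 5 h at 37 C, then treated with compounds plus rosiglitazone (50 nM final) for 17 h at 37 C; viability was then read by CellTiter-Glo luminescence after 30 min at room temperature.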

[7] = qHTS assay for small molecule agonists of the antioxidant response element (ARE) signaling pathway (AID 743202; active = well fitted activation curve with a large enough effect in the signal ratio in the repeat runs, not every such curve was filed as active; the % refers to the signal ratio)
Method in brief: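 Steps: seed ARE-bla HepG2 cells (2,000/well); incubate 5 h at 37 C; add compounds by pin tool; incubate 16 h at 37 C; add FRET substrate; read fluorescence after 2 h at RT.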

[8] = qHTS assay for small molecule activators of the heat shock response signaling pathway (AID 743210; active = well fitted activation curve with a large enough effect in the signal ratio in the repeat runs, with a control signal flat, not every such curve was filed as active; the % refers to the signal ratio;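 also: HeLa cells with beta-lactamase reporter driven by heat shock elements; series mostly up to about 63 µM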)
Method in brief: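 Activation of heat shock element-controlled beta-lactamase expression is measured in HeLa cells by LiveBLAzer FRET fluorescence, with compound exposure lasting 5 h at 37 C and substrate loading 2.5 h at room temperature.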

[9] = qHTS assay to identify small molecule agonists of the peroxisome proliferator-activated receptor delta (PPARd) signaling pathway - cell viability counter screen (AID 743211); also: nearly all actives have a fitted effect of over 55% in size
Method in brief: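 Multiplexed format: after the 2 h room-temperature LiveBLAzer B/G FRET step, CellTiter-Glo was added to the same wells. Luminescence after 30 min gave cell viability; compound exposure was 17 h at 37C.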

[10] = biological target: Peroxisome proliferator-activated receptor delta (Homo sapiens) (UniProt Q03181); test: qHTS assay to identify small molecule agonists of the peroxisome proliferator-activated receptor delta (PPARd) signaling pathway (AID 743212; calls by dose curve)
Chain of Peroxisome proliferator-activated receptor delta (Homo sapiens) (Q03181 whole entry, looked up): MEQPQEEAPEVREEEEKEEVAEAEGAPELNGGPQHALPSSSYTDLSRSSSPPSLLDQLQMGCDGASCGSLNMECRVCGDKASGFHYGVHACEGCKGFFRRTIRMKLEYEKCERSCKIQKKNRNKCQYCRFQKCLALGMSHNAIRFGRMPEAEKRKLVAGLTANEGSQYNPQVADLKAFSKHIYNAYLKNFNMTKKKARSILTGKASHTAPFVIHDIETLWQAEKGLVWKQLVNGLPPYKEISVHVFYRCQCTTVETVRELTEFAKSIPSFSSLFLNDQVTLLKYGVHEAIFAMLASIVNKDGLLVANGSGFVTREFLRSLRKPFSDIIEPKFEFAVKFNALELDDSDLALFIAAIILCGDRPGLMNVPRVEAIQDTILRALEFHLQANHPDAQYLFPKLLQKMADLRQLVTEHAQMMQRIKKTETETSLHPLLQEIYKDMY
Method in brief: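 Cells expressing a UAS-driven beta-lactamase reporter (PPARd-bla HEK293H) were given test compounds after a 5 h settle and kept at 37 C. Reporter activity was then measured as FRET fluorescence using LiveBLAzer B/G substrate.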

[11] = biological target: Bile acid receptor (Homo sapiens) (UniProt Q96RI1); test: qHTS assay to identify small molecule antagonists of the farnesoid-X-receptor (FXR) signaling pathway (AID 743217; active = well fitted inhibition curve with a large enough effect in the signal ratio in the repeat runs, not every such curve was filed as active; the % refers to the signal ratio)
Chain of Bile acid receptor (Homo sapiens) (Q96RI1 whole entry, looked up): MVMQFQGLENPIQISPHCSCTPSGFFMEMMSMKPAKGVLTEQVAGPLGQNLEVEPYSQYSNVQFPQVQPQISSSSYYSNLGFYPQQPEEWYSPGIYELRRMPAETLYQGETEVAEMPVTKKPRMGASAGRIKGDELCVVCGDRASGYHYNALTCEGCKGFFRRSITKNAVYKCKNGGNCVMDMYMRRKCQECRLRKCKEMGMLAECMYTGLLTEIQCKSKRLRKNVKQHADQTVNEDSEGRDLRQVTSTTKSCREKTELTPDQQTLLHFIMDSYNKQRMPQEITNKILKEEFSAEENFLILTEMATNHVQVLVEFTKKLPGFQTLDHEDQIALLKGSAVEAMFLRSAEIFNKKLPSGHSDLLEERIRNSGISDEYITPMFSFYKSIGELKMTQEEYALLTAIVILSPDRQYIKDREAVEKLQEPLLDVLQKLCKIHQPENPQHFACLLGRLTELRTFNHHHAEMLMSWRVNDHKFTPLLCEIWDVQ
Method in brief: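 Read-out: beta-lactamase FRET fluorescence (LiveBLAzer B/G substrate, 2 h, room temperature) in GeneBLAzer FXR-UAS-bla HEK 293T cells. Compounds were co-dosed with 50 uM chenodeoxycholic acid (final) and incubated 16 h at 37 °C.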

[12] = qHTS assay to identify small molecule agonists of the farnesoid-X-receptor (FXR) signaling pathway - cell viability counter screen (AID 743218); also: nearly all actives have a fitted effect of over 45% in size
Method in brief: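 Luminescence from CellTiter-Glo, read after 30 min at RT, reports viability of GeneBLAzer FXR-UAS-bla HEK 293T cells treated 16 h with compounds in the wells used for the beta-lactamase reporter.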

[13] = biological target: Bile acid receptor (Homo sapiens) (UniProt Q96RI1); test: qHTS assay to identify small molecule agonists of the farnesoid-X-receptor (FXR) signaling pathway (AID 743220; active = well fitted activation curve with a large enough effect in the signal ratio in the repeat runs, not every such curve was filed as active; the % refers to the signal ratio)
Method in brief: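 FXR-UAS-bla HEK 293T cells carrying a UAS-driven beta-lactamase reporter were plated for 5 h at 37C/5% CO2, then exposed to DMSO-dissolved Tox21 10K compounds for 16 h at 37C. A LiveBLAzer B/G FRET substrate was loaded for 2 h at room temperature before fluorescence reading.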

[14] = qHTS assay to identify small molecule antagonists of the farnesoid-X-receptor (FXR) signaling pathway - cell viability counter screen (AID 743221; active = well fitted cell-killing curve with a large enough effect in the repeat runs, not every such curve was filed as active; also: nearly all actives have a fitted effect of over 50% in size)
Method in brief: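 CellTiter-Glo, 30 min RT, luminescence; same wells as the LiveBLAzer FRET read. Cells: FXR-UAS-bla HEK 293T. Treatment: compound with chenodeoxycholic acid 50 uM final, 16 h at 37 C.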

[15] = qHTS assay for small molecule activators of the heat shock response signaling pathway - cell viability counter screen (AID 743209); also: nearly all actives have a fitted effect of over 50% in size
Method in brief: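 HSE-bla HeLa; 1500 cells/well; overnight 37 C, 5% CO2; compound 5 h 37 C; LiveBLAzer B/G substrate 2.5 h RT; CellTiter-Glo 30 min RT; luminescence.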

[16] = qHTS assay to identify small molecule antagonists of the peroxisome proliferator-activated receptor delta (PPARd) signaling pathway - cell viability counter screen (AID 743213); also: nearly all actives have a fitted effect of over 50% in size
Method in brief: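 In this counter screen, HEK293H cells carrying a UAS-beta-lactamase reporter are co-treated with test compounds and 300 nM L165041 (final) for 17 h at 37 C; cell viability is quantified by CellTiter-Glo luminescence.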

[17] = biological target: Vitamin D3 receptor (Homo sapiens) (UniProt P11473); test: qHTS assay to identify small molecule antagonists of the vitamin D receptor (VDR) signaling pathway (AID 743223; active = well fitted inhibition curve with a large enough effect in the signal ratio in the repeat runs, not every such curve was filed as active; the % refers to the signal ratio)
Chain of Vitamin D3 receptor (Homo sapiens) (P11473 whole entry, looked up): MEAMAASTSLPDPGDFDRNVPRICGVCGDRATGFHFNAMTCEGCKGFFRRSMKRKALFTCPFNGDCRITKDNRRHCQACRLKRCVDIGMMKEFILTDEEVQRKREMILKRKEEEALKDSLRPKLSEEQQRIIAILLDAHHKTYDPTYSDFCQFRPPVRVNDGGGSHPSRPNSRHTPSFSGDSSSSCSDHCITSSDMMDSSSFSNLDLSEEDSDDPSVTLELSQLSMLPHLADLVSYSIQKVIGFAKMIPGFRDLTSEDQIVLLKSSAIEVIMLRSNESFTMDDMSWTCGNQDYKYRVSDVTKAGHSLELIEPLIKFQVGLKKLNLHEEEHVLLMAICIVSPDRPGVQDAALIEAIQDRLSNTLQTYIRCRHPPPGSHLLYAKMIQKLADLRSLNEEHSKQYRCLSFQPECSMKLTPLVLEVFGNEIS
Method in brief: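 After VDR-bla cells are plated and left 4 h at 37C, DMSO-dissolved compounds and 3 nM (final) calcitriol agonist are added. Incubation continues 16 h at 37C; FRET beta-lactamase substrate then develops 2 h at room temperature.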

[18] = biological target: Peroxisome proliferator-activated receptor delta (Homo sapiens) (UniProt Q03181); test: qHTS assay to identify small molecule antagonists of the peroxisome proliferator-activated receptor delta (PPARd) signaling pathway (AID 743215; active = well fitted inhibition curve with a large enough effect in the signal ratio in the repeat runs, not every such curve was filed as active; the % refers to the signal ratio;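 also: cells stimulated with agonist L165041 at 300 nM final during compound exposure; series mostly up to about 62 µM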)
Method in brief: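 HEK293H GeneBLAzer PPARd UAS-bla reporter cells; cpd + L165041 300 nM final, 17 h 37 C; LiveBLAzer B/G FRET substrate 2 h RT; fluorescence intensity read-out. Antagonist mode.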

[19] = biological target: Vitamin D3 receptor (Homo sapiens) (UniProt P11473); test: qHTS assay to identify small molecule agonists of the vitamin D receptor (VDR) signaling pathway (AID 743222; calls by dose curve)
Method in brief: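 Beta-lactamase reporter readout (LiveBLAzer B/G FRET, 2 h RT) in VDR-bla cells after 16 h compound treatment at 37C, 5% CO2; cells pre-incubated 4 h before pin transfer of DMSO solutions.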

[20] = qHTS assay for small molecule agonists of the antioxidant response element (ARE) signaling pathway - cell viability counter screen (AID 743203; calls by dose curve; also: nearly all actives have a fitted effect of over 55% in size)
Method in brief: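 Luminescence read-out (CellTiter-Glo, 30 min at room temperature) measured cell viability in the same wells as the ARE beta-lactamase reporter. HepG2 ARE-bla cells were treated with compounds for 16 hrs at 37C/5% CO2.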
% is scaled to controls: 0 for no effect and ±100 for the full control effect.

Nc1nc(N)c(-c2ccccc2)s1
inactive: Potency [1] | Potency [2] | Potency [3] | Potency [4] | Potency [5] | Potency [6] | Potency [7] | outcome [8] | Potency [9] | outcome [10] | outcome [11] | Potency [12] | outcome [13] | Potency [14]

COCCOCCOCCOCCOC
inactive: Potency [1] | Potency [2] | Potency [3] | Potency [4] | Potency [5] | Potency [6] | Potency [7] | Potency [15] | Potency [9] | outcome [10] | Potency [16] | Potency [12] | Potency [17]

CCCCOC(O)CC (stereo not drawn)
inactive: Potency [1] | Potency [2] | Potency [3] | Potency [4] | Potency [5] | Potency [6] | Potency [7] | Potency [15] | outcome [8] | outcome [10] | Potency [16] | outcome [18] | outcome [11] | Potency [12] | outcome [13] | Potency [14] | outcome [19] | Potency [17]

Cc1occc1S
inactive: Potency [1] | Potency [2] | Potency [3] | Potency [4] | Potency [5] | Potency [6] | Potency [20] | Potency [15] | Potency [9] | outcome [10] | Potency [16] | Potency [12] | Potency [14] | outcome [19] | Potency [17]

O=C=NC1CCC(CC2CCC(N=C=O)CC2)CC1 (stereo not drawn)
inactive: Potency [1] | Potency [2] | Potency [3] | Potency [4] | Potency [6] | Potency [7] | Potency [20] | Potency [15] | outcome [10] | Potency [16] | outcome [19]

NC[C@H]1O[C@H](O[C@H]2[C@H](O)[C@@H](O[C@H]3O[C@H](CO)[C@@H](O)[C@H](N)[C@H]3O)[C@H](N)C[C@@H]2N)[C@H](O)[C@@H](O)[C@@H]1O
inactive: Potency [1] | activation [2] 0.116% [at 8.47 µM] | Potency [3] | Potency [4] | activity change, negative = cytotoxicity [6] -17.2% [at 5.95 µM] | activation [7] 4.43% [at 8.36 µM] | viability change, negative = cytotoxic [20] 7.86% [at 8.36 µM] | activity change, negative = cytotoxicity [15] 5.37% [at 5.95 µM] | activity change, negative = cytotoxicity [9] -7.03% [at 5.95 µM] | activation [10] -4.29% [at 5.95 µM] | viability change, negative = cytotoxic [16] -5.87% [at 6.26 µM] | ratio activity, negative = inhibition [18] 3.27% [at 6.26 µM] | viability change, negative = cytotoxic [12] 5.82% [at 5.95 µM] | activity change, negative = cytotoxicity [14] -10.3% [at 5.95 µM] | activation [19] -7.13% [at 6.01 µM] | activity change, negative = inhibition [17] 5.88% [at 6.95 µM]

CCCCCCCCCCCCCCCC(=O)OC/C=C(C)/C=C/C=C(C)/C=C/C1=C(C)CCCC1(C)C
inactive: Potency [1] | Potency [2] | Potency [3] | Potency [4] | Potency [5] | Potency [6] | Potency [15] | Potency [9] | outcome [10] | Potency [16] | outcome [18] | outcome [11] | outcome [13] | Potency [14] | Potency [17]

COc1ccc(C(C)=O)cc1
inactive: Potency [1] | Potency [2] | Potency [3] | Potency [4] | Potency [5] | Potency [6] | Potency [20] | Potency [15] | outcome [8] | Potency [14] | Potency [17]

Cc1ccccc1N=Nc1ccc(N=Nc2c(O)ccc3ccccc23)c(C)c1
active: Potency [2] 13.3 µM
inactive: Potency [1] | Potency [3] | Potency [4] | Potency [5] | Potency [6] | Potency [20] | Potency [15] | outcome [8] | Potency [9] | outcome [10] | Potency [16] | outcome [18] | Potency [12] | Potency [14]

Reference: PubChem BioAssay (Tox21)
